# In article PMC6925144, “A prospective compound screening contest identified broader inhibitors for Sirtuin 1” (Scientific Reports, 2019):
# Target: NAD-dependent deacetylase Sirtuin 1 (human, UniProt Q96EB6)
# Assay: primary screen, percent inhibition; higher = more effect of the substance
# Design: mean of n = 4
# Conditions: 10 µM
# Protocol: Note that the inhibitory assay was conducted with NAD+.
# Chain of NAD-dependent deacetylase Sirtuin 1 (Q96EB6 2-747 limits assumed): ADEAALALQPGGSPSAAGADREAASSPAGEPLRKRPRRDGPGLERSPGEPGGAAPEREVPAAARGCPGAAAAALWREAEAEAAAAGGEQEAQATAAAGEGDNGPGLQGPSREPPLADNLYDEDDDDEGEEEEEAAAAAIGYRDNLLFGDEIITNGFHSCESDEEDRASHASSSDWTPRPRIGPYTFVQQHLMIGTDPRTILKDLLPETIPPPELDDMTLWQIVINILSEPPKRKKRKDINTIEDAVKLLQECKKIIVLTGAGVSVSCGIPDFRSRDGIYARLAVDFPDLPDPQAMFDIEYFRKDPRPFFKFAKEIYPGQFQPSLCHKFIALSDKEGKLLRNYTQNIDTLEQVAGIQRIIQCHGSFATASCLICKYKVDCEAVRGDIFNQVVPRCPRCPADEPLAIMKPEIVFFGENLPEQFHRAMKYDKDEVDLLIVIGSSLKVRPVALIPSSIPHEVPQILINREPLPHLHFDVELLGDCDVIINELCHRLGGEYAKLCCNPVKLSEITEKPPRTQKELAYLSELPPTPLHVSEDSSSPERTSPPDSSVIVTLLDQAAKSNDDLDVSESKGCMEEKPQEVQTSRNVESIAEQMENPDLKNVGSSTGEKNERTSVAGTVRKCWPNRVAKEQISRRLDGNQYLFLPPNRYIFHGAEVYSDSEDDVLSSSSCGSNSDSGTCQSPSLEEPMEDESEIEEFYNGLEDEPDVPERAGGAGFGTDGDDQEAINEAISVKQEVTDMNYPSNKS
Compound,TSA(without NAD+) / Inhibitory assay (Promega kit) / Mean (%),TSA(with NAD+) / Inhibitory assay (Promega kit) / Mean (%)
Cc1sc2nc(-c3cccs3)nc(N3CCC(C(N)=O)CC3)c2c1C,-0.574,
COc1ccc(NC(=O)CSc2nnc(Nc3ccc(SC(F)F)cc3)s2)cc1OC,16.2,
COc1ccc(NC(=O)c2ccc(NC(=O)COC(=O)C34CC5CC(CC(Br)(C5)C3)C4)cc2)cc1,17.2,
Cc1nc(N2CCC(C(N)=O)CC2)c2c3c(sc2n1)CCCCC3,14.5,
COC(=O)c1cc(-c2csc(NC(=O)c3cccc(NC(=O)c4cnoc4C)c3)n2)c[nH]1,30.1,
COc1ccc(N(C)S(=O)(=O)c2cccc(C(=O)Nc3ccc(Br)c(C(F)(F)F)c3)c2)cc1,5.07,
NC1=Nc2nc3ccccc3n2C(c2ccc(-c3ccc(C(=O)O)cc3)o2)N1 (stereo not shown),17.6,
c1ccc(-c2[nH]c3c(ccc4ccccc43)c2-c2ccccc2)cc1,-0.157,
O=C1NC(=O)c2ccccc2/C1=C\NNC(=O)C12CC3CC(CC(C3)C1)C2,,27.6
Cc1nc(N2CCC(C(N)=O)CC2)c2c3c(sc2n1)CCCC3,11.5,
COc1ccc(N(C)S(=O)(=O)c2cccc(C(=O)Nc3ccc(-n4cnnn4)cc3)c2)cc1,26.1,
O=C(NN/C=C1/C(=O)N(c2cccc(C(F)(F)F)c2)C(=O)c2ccccc21)c1cccc(S(=O)(=O)Nc2ccccc2Cl)c1,-38.6,
O=C(CSc1nnnn1-c1ccc(O)cc1)N1N=C(c2ccc3ccccc3c2)CC1c1ccccc1 (stereo not shown),28.5,
O=C(CCc1c[nH]c2ccccc12)Nc1nnc(-c2ccccc2)o1,10.8,
CCCCCCCCNC(=O)/C(C#N)=C/c1c[nH]c2ccccc12,9.56,
Cc1ccc([N+](=O)[O-])cc1S(=O)(=O)Nc1ccc(C(=O)OC(C)C(=O)NC23CC4CC(CC(C4)C2)C3)cc1 (stereo not shown),-3.81,
Cc1ccc(N(C)S(=O)(=O)c2cccc(C(=O)Nc3ccc4c(c3)C(=O)N(C)C4=O)c2)cc1,,25
CN(c1ccccc1)S(=O)(=O)c1cccc(NC(=O)CCCc2c[nH]c3ccccc23)c1,-10.4,
O=C(COc1ccccc1C(=O)Nc1ccc(S(=O)(=O)Nc2nccs2)cc1)Nc1cccc(C(F)(F)F)c1,10.1,
NCc1nc2c(cnn2-c2ccccc2)c(=O)[nH]1,62.5,

Compound,TSA(without NAD+) / Inhibitory assay (Promega kit) / Mean (%),TSA(with NAD+) / Inhibitory assay (Promega kit) / Mean (%)
NC(=O)C1CCN(c2nc(CSc3ccccc3)nc3sc4c(c23)CCCC4)CC1,12.9,
CCOc1cc(/C=N/NC(=O)c2cc3c(s2)CCCC3)ccc1OCC(=O)Nc1cccc(C(F)(F)F)c1,-2.14,
COc1ccc(N(C)S(=O)(=O)c2cccc(C(=O)Nc3ccc(Br)cc3)c2)cc1,,29.2
Cc1ccc(N(C)S(=O)(=O)c2cccc(C(=O)Nc3ccc(C(N)=O)cc3)c2)cc1,0.783,
Cc1cccc(NS(=O)(=O)c2cccc(C(=O)OCC(=O)NC(=O)NC34CC5CC(CC(C5)C3)C4)c2)c1,,31
CC(=C/c1ccccc1)/C=N/NC(=O)c1cc(-c2ccc(C)cc2)n[nH]1,0.0522,
COc1ccc(N(C)S(=O)(=O)c2cccc(C(=O)Nc3ccc4ccccc4c3)c2)cc1,-4.02,
Cc1ccc(C(=O)Nc2nc3ccc(NS(=O)(=O)c4ccc5c(c4)CCC(=O)N5)cc3s2)s1,31.3,
O=C1/C(=C/c2cnn(-c3ccccc3)c2)Oc2cc(O)ccc21,9.45,
Cc1ccc(C(C)(C)C)cc1S(=O)(=O)Nc1cccc(C(=O)NNC(=O)c2cccc(S(=O)(=O)Nc3cccc(C(F)(F)F)c3)c2)c1,-8.09,
O=C(Nc1cccc(S(=O)(=O)N2CCOCC2)c1)c1cn(-c2ccccc2)nc1-c1ccc(Cl)cc1,13.8,
O=C(NC(=S)Nc1ccc(-c2nc3ccccc3[nH]2)cc1)C12CC3CC(CC(C3)C1)C2,22.7,
NC(=O)C1CCN(c2nc(-c3cccnc3)nc3sc4c(c23)CCCC4)CC1,,39.7
O=C1/C(=C\c2cc(Br)cc(Br)c2O)CC/C1=C\c1cc(Br)cc(Br)c1O,44.3,
Cc1ccc(N(C)S(=O)(=O)c2cccc(C(=O)Nc3ccc(Br)c(C)c3)c2)cc1,,27
Oc1cccc2c1Cc1c-2nc2ccc(Cl)cc2c1-c1ccccc1Cl,,24.3
N#CC(C(=O)c1ccc(NS(=O)(=O)c2ccccc2)cc1)c1nc(-c2ccccn2)cs1 (stereo not shown),-150,
O=C1/C(=C/NNC(=O)C23CC4CC(CC(C4)C2)C3)c2ccccc2C(=O)N1Cc1ccccc1,-173,
NC(=O)C1CCN(c2nc(-c3cccs3)nc3sc4c(c23)CCCC4)CC1,0.0174,
NC(=O)c1cccc(NC(=O)c2cc3c(s2)-c2ccccc2CC3)c1,4.33,
